Source: PubChem BioAssay (EPA / NIEHS)
Where “and” joins values, the source holds several entries; their conditions need not be identical. Identical values can stand only once. Where a structure was tested more than once in an assay, its records may differ in their call. Calls of active or inactive are those of the source. How the source made its calls: active means hit-call score of the fitted dose curve at least 0.9, where 1 is the maximum; inactive means score below 0.9.

read-out: Collagen III, COL3A1 (gene 1281); test: BSK_hDFCGF_CollagenIII: BioMAP Diversity Plus: hDFCGF Assay for Collagen III Biomarker Activity (AID 2283056); conditions: primary human foreskin fibroblasts; actives raise or lower the signal
Experimental: BSK_hDFCGF is a cell-based, multiplexed-readout assay that uses foreskin fibroblast, a human skin primary cell, with measurements taken at 24 hours after chemical dosing in a 96-well plate.BSK_hDFCGF_CollagenIII is an assay component measured in the BSK_hDFCGF assay. It measures Collagen antibody related to regulation of gene expression using ELISA technology.Data from the assay component BSK_hDFCGF_CollagenIII was analyzed into 1 assay endpoint. This assay endpoint, BSK_hDFCGF_CollagenIII, was analyzed with bidirectional fitting relative to DMSO as the negative control and baseline of activity. Using a type of binding reporter, gain or loss-of-signal activity can be used to understand changes in the signaling as they relate to the gene COL3A1. Furthermore, this assay endpoint can be referred to as a primary readout, because this assay has produced multiple assay endpoints where this one serves a signaling function. To generalize the intended target to other relatable targets, this assay endpoint is annotated to the cell adhesion molecules intended target family, where the subfamily is collagen.
The levels of cell surface (or secreted, indicated by the prefix "s") biomarker endpoints were measured by ELISA. Overt cytotoxicity to cells in confluent adherent cultures (all systems other than the BT system) was assessed by measuring total protein levels using sulforhodamine B (SRB) staining in parallel cultures at the time of biomarker measurements, indicated as SRB endpoints. For proliferation assays for adherent cell types, individual cell types are cultured at sub-confluence and relative cell numbers quantified by SRB staining at time points optimized for each system (48 h: 3C and CASM3C systems; 72 h: BT and HDF3CGF systems; 96 h: SAg system). SRB was performed by staining cells with 0.1% SRB after fixation with 10% TCA and reading wells at 560 nm.Viability and proliferation of PBMC (T cells) was quantified by Alamar Blue reduction for the SAg and BT systems. For PBMC viability (referred to as PBMC Cytotoxicity within the assay endpoint names), cells were plated (75,000/well in a 96-well plate) and then chemical samples added for 1 h before addition of activators, SEB and TSST-1 (20 ng/mL final concentration each). Cells were incubated for 90 h. Then, Alamar Blue (20 uL/well) (Invitrogen, Cat DAL1100) was added for 6 h, and the plates were read with a fluorescence microplate reader at 546/580 nm (excitation/emission). For PBMC proliferation, cells were plated and activated as above but incubated for only 16 h prior to addition of Alamar Blue. Plates were read after 6 h.

SMILES | AC50 | outcome
CC(C)(c1ccc(O)cc1)c1ccc(O)cc1 | 6.87 µM (active) and 25.7 µM (active) | inactive
COC(=O)c1cccc(C)c1S(=O)(=O)NC(=O)Nc1nc(OCC(F)(F)F)nc(N(C)C)n1 |  | inactive
COC(=O)c1ccc(CNS(C)(=O)=O)cc1S(=O)(=O)NC(=O)Nc1nc(OC)cc(OC)n1 |  | inactive
Cc1nn(C)c(Oc2ccccc2)c1C=NOCc1ccc(C(=O)OC(C)(C)C)cc1 | 4.21 µM (active) | 
CCOC(=O)c1ccc(O)cc1 |  | inactive
CN(C)C(=O)Nc1ccc(Cl)c(Cl)c1 |  | inactive
C[C@]12C[C@H](O)[C@H]3[C@@H](CCC4=CC(=O)CC[C@@]43C)[C@@H]1CC[C@@H]2C(=O)CO |  | inactive
O=C(O)c1ccccc1 |  | inactive
CCCOC(=O)c1ccc(C(=O)OCCC)nc1 |  | inactive
Oc1ccc(C(c2ccc(O)cc2)C(Cl)(Cl)Cl)cc1 | 11.7 µM (active) | 
c1ccc2[nH]c(-c3cscn3)nc2c1 |  | inactive
C#CCOC(=O)[C@@H](C)Oc1ccc(Oc2ncc(Cl)cc2F)cc1 |  | inactive
S=C(S)NCCNC(=S)S.[Mn+2].[S-]C([S-])=NCCN=C([S-])[S-].[Zn+2] |  | inactive
C[C@]12CC[C@@H]3c4ccc(O)cc4C[C@@H](CCCCCCCCCS(=O)CCCC(F)(F)C(F)(F)F)[C@H]3[C@@H]1CC[C@@H]2O (stereo not given in full) |  | inactive
O=C(Nc1ccc([N+](=O)[O-])cc1Cl)c1cc(Cl)ccc1O | 0.148 µM (active) | 
CCOC(=O)C(C)Oc1ccc(Oc2cnc3cc(Cl)ccc3n2)cc1 (stereo not given) |  | inactive
CCOC(=O)C(C)Oc1ccc(Oc2nc3ccc(Cl)cc3o2)cc1 (stereo not given) |  | inactive
c1ccc(Nc2ccccc2)cc1 |  | inactive
CCCN(CCC)c1c([N+](=O)[O-])cc(C(F)(F)F)c(N)c1[N+](=O)[O-] | 31.4 µM (active) | 
O=C(c1ccccc1)C1CCCCC1 |  | inactive

SMILES | AC50 | outcome
CCCN(CCC)C(=O)SCC |  | inactive
CCCCOC(=O)C(C)Oc1ccc(Oc2ccc(C(F)(F)F)cn2)cc1 (stereo not given) |  | inactive
COc1c(Cl)ccc(Cl)c1C(=O)O |  | inactive
CCCOC(=O)NCCCN(C)C |  | inactive
COc1nc(C)nc(NC(=O)NS(=O)(=O)c2ccccc2OCCCl)n1 |  | inactive
COC(=O)c1c(Cl)nn(C)c1S(=O)(=O)NC(=O)Nc1nc(OC)cc(OC)n1 |  | inactive
CCOC(=O)NCCOc1ccc(Oc2ccccc2)cc1 | 12.6 µM (active) | 
CCCCC(CC)COC(=O)c1ccccc1C(=O)O (stereo not given) |  | inactive
N#CSCSc1nc2ccccc2s1 | 1.19 µM (active) and 424 nM (active) | 
CCN(Cc1c(F)cccc1Cl)c1c([N+](=O)[O-])cc(C(F)(F)F)cc1[N+](=O)[O-] |  | inactive
CC(=O)S[C@@H]1CC2=CC(=O)CC[C@]2(C)[C@H]2CC[C@@]3(C)[C@@H](CC[C@@]34CCC(=O)O4)[C@H]12 |  | inactive
CC1(C)C(C=C(Cl)Cl)C1C(=O)OCc1cccc(Oc2ccccc2)c1 (stereo not given) | 4.2 µM (active) | 
OB(O)O |  | inactive
CCOC(=O)[C@H](C)Oc1ccc(Oc2nc3ccc(Cl)cc3o2)cc1 | 3.97 µM (active) | 
CC(C)(C)[C@@H](O)[C@@H](Cc1ccc(Cl)cc1)n1cncn1 |  | inactive
CCCCC(CC)CN1C(=O)C2C3C=CC(C3)C2C1=O (stereo not given) | 30 µM (active) | 
CCCCOCCOCCOCc1cc2c(cc1CCC)OCO2 | 20 µM (active) | 
CSC(=O)c1cccc2nnsc12 |  | inactive
CCSC(=O)N(CC(C)C)CC(C)C |  | inactive
